Screens (PubChem BioAssay)
Anthrax LF prot: Bacillus anthracis LF protease inhibitors, primary screen, biochemical, multiplex microsphere, MLPCN library; Lethal factor (Bacillus anthracis), P15917; AID 588501, 2011; 360,000 compounds, 0.12% hits; multiplex microsphere protease cleavage assay; inhibition, % at 10 µM; further: plate controls were buffer without enzyme for full effect and enzyme alone for no effect
BoNT A protease: BoNT/A light chain protease inhibitors, primary screen, biochemical, flow cytometry, MLPCN library; Botulinum neurotoxin type A light chain protease (Clostridium botulinum A str. ATCC 3502); multiplex microsphere protease substrate cleavage; inhibition, % at 10 µM; 360,000 compounds, 0.17% hits; AID 588499, 2011; further: plate controls were buffer without enzyme for full effect and enzyme alone for no effect
BoNT F protease: BoNT/F light chain protease inhibitors, primary screen, biochemical, flow cytometry, MLPCN library. inhibition, % at 10 µM. 360,000 compounds, 0.22% hits. Botulinum neurotoxin type F light chain protease (Clostridium botulinum). AID 588497, 2011. Multiplex microsphere protease cleavage assay; in the data active means inhibition above about 35%, passing the limit was not always enough; inconclusive means no clear call, values can overlap the other calls; further: plate controls were buffer without enzyme for full effect and enzyme alone for no effect
BJeLR lethal: MLPCN primary cell-based screen for lethality selective to Ras in HRASV12 cells; inhibition, % (no concentration beside the values); 300,000 compounds, 0.17% hits; BJeLR (HRASV12) viability, CellTiter-Glo ATP luminescence, 48 h; in the data active means inhibition above about 50%; inconclusive means no clear call, values can overlap the other calls
Bead autofluor: counter-screen for toxin protease inhibitors: compound fluorescence. compound autofluorescence counterscreen, microsphere flow cytometry; hits give high values. fluorescence intensity (test concentration not listed). 360,000 compounds, 3.1% hits. AID 624483; in the data active means fluorescence intensity above about 16000; inconclusive means no clear call, values can overlap the other calls
Vc quorum ag: inducers of Vibrio cholerae quorum light production without autoinducers, primary screen, BH1578 luxS cqsA deficient, single point. V. cholerae BH1578 lux reporter, luminescence, 6 h. AID 588436, 2011. 350,000 compounds, 0.16% hits. activation, % at 18.7 µM; in the data active means activation mostly above about 9.7%, no sharp cut-off; inconclusive means no clear call, values can overlap the other calls; inactive means mostly below about 3.7%
* = called active by the depositor; i = inactive; u = inconclusive; x = not tested or not shown; + = active, no number. Compounds with a hit are over-represented: about 3.7% of the library has one in this group of screens. Unless noted, no stated cut-off is given here; in the data, active means inhibition above about 30%; inconclusive means no clear call, values can overlap the other calls; inactive means below that.

SMILES	Anthrax LF prot	BoNT A protease	BoNT F protease	BJeLR lethal	Bead autofluor	Vc quorum ag
CP(=O)(Nc1ccc(Cl)cc1)c1nc2c(s1)CCCC2 (configuration not stated)	-1	0	-2	11	4233	i
O=C(Nc1nnc(-c2ccccc2)s1)c1ccc(Cl)c(S(=O)(=O)N2CCOCC2)c1	x	x	x	-7	x	x
COc1cc(N2CCOCC2)ncn1	-3	u	-1	0	23005*	0
COc1ccc(CN2CCC(=O)NC2=O)cc1	0	-6	-4	-1	25338*	i
CC(=O)NCCn1c(SCC(=O)NCCC(C)C)nc2ccccc2c1=O	0	-4	-3	4	23356*	i
CCCCSc1nnc(-c2cc(Br)ccc2N)c(=O)[nH]1	-3	u	1	4	20791*	3
Cc1cc2oc(=O)c3c(c2cc1OCc1nn[nH]n1)CCCC3	-4	0	-5	8	4546	0
NC(Cc1ccc(Cl)cc1)c1csc(NC(=O)NCC2CCCCC2)n1 (configuration not stated)	-5	0	-29	x	3930	1
Cc1ccc(CNC(=O)/C=C/[C@H]2O[C@@H](n3cc(C)c(=O)[nH]c3=O)C[C@@H]2O)o1	0	-2	-3	x	4405	x
COc1ccc(N2CCN(C(=O)c3ccc(S(=O)(=O)N4CCOCC4)cc3)CC2)cc1	2	0	2	3	22765*	i
CC(C)CC1C(=O)N(Cc2cn(CC3CCCCC3)nn2)CCS(=O)(=O)N1Cc1ccc(-c2cccc(C#N)c2)cc1 (configuration not stated)	-5	-1	-4	x	3028	0
Cc1nc(SCC(=O)c2ccc(F)cc2)c([N+](=O)[O-])[nH]1	-3	1	-2	4	2519	0
Clc1ccc2nc(-c3ccccc3)c(CN3CCOCC3)n2c1	4	0	-2	-4	23584*	i
COC(=O)[C@@]1(Cc2ccccc2)[C@H]2C(=O)N(Cc3ccccc3)C(=O)[C@H]2[C@H]2CN=C(SCC3CC3)N21	-3	0	-8	x	3933	i
CCCC(=O)N1CCC1(C)C(=O)Nc1cccc(OC(C)C)c1 (configuration not stated)	-5	0	0	x	3716	-5
COc1ccc(CN2CC34C=CC(O3)C(C(=O)O)C4C2=O)cc1 (configuration not stated)	-9	-1	-7	6	6173	1
CC(=O)N1CCN(c2cc(N3CCc4ccccc4C3)c(F)cc2[N+](=O)[O-])CC1	-4	-5	-8	2	17226*	-1
COc1cc(N2CCCC2)c(OC)cc1/C=C(/C#N)c1cccc(F)c1	-10	5	48*	-2	23531*	i
COC(=O)c1ccc2c(c1)C(C)(C)C(/C=C/c1ccc(OC)c(OC)c1OC)=[N+]2C	-4	0	-23	52*	2506	i
O=C1OCc2cc(NC(=O)C3CCCO3)ccc21 (configuration not stated)	u	u	-14	1	u	0
Cc1[nH]n(-c2ccccc2)c(=O)c1S(=O)(=O)c1ccccc1	-2	0	-1	1	16181*	i
Cc1ccc(CNc2ncc(-c3ccc4c(c3)OCO4)n2C)cc1	-4	1	1	0	22743*	i
O=C(CSc1nnc(-c2cccs2)n1-c1ccccc1)N1CCCC1	-2	-3	-3	0	21472*	1
CCc1ccc(CNCCNCC(C)O)cc1 (configuration not stated)	-1	-2	-9	1	21353*	i
Cn1nccc1-c1ccc(C(=O)NCc2ccco2)c2occc12	-2	0	-3	x	2831	i
SMILES	Anthrax LF prot	BoNT A protease	BoNT F protease	BJeLR lethal	Bead autofluor	Vc quorum ag
CC(=O)OC[C@@H]1CN(Cc2ccccc2)C[C@H](n2cnc3c(Nc4ccccc4)ncnc32)O1	-4	-1	-5	x	3448	i
CN1CCN(C(=O)CCCOc2ccc(Cl)cc2Cl)CC1	-3	-3	-6	-9	17214*	-1
COCCNC(=O)CSc1nc2ccccc2c(=O)n1-c1cccc(OC)c1	0	-4	-6	-16	21564*	0
N#Cc1ccc(-c2nc3c4ccccc4ccn3c2Cc2cccc(Cl)c2)cc1	-1	1	-7	x	7035	x
CCN1CCN(c2nc3c(C)cccn3c(=O)c2/C=C(\C#N)S(=O)(=O)c2ccccc2)CC1	3	2	16	-8	3217	5
O=C1Nc2ccccc2CN2C(=O)c3cc(Cl)ccc3NC(=O)C12 (configuration not stated)	1	-1	0	x	4508	x
Cc1ccc(NS(=O)(=O)c2ccc(N3C(=O)CCC3=O)cc2)cc1	-18	7	10	-9	18928*	2
CC1(C(=O)Nc2cccc(C#N)c2)CCN1C(=O)Cc1ccc(-c2ccccc2)cc1 (configuration not stated)	-8	0	0	x	3909	0
CCC/C=C/c1ccc(CN2C(C(C)C)C(=O)N(Cc3cn(Cc4ccco4)nn3)CCS2(=O)=O)cc1 (configuration not stated)	-1	0	-1	x	3741	0
CCOc1cc([C@@H]2C[C@H]3CN(c4ccccc4)C(=O)[C@]34CCCN24)ccc1OC	2	-5	25	-2	22393*	3
C[C@H](NC(=O)[C@@H]1CCCN1C(=O)[C@@H]1CCCN1C(=O)OC(C)(C)C)c1ccccc1	9	-1	1	x	4856	x
Cc1cc(C)cc(CC2CC(=O)N(c3ccc4c(c3)OCCO4)C2=O)c1 (configuration not stated)	3	-1	-3	-13	6155	6
COc1ccc(C(O)c2nc(-c3ccc(OC)c(OC)c3)cs2)cc1 (configuration not stated)	-7	-1	-5	x	3945	i
CSc1ccccc1C(=O)Nc1cccc(C)c1	-4	u	11	4	17403*	-2
CCOC(=O)N(C)c1c(CC)nc2c(OCc3ccc(Cl)cc3)cccn12	-8	0	-6	x	4329	i
Cc1cn([C@H]2C[C@H](O)[C@@H](CNCc3cccc(OC4CCCC4)c3)O2)c(=O)[nH]c1=O	-2	0	0	x	3836	0
CCSc1ccc(C(=O)Nc2ccc(Br)cn2)cc1[N+](=O)[O-]	-6	-6	12	2	19284*	-1
COc1ccc(CC(=O)N2CCN(C(=O)Cc3ccc(OC)cc3)CC2)cc1	-5	-5	u	1	5477	1
O=C(NC(C(=O)O)c1ccccc1)c1ccccc1 (configuration not stated)	-11	0	-5	5	4003	-1
COc1ccc(N2CCN(c3cc(C(=O)Nc4cc(OC)c(OC)c(OC)c4)ncn3)CC2)cc1OC	-6	0	2	x	3613	0
